The source of these data is PubChem BioAssay (NCI).

Holding throughout (assay): NCI-60 one-dose screen, 48 h (100 = growth as untreated, 0 = no growth, -100 = all killed)
What all share (conditions): 10 µM unless noted

Assay [1] relates to T-47D breast.
Assay [2] relates to BT-549 breast.
Assay [3] deals with MDA-MB-435 melanoma.
Assay [4] relates to SW-620 colon.
Assay [5] deals with MCF7 breast.
In assay [6] the test system is HCT-116 colon.
Assay [7] has as its system HCC-2998 colon.
The test system of assay [8] is KM12 colon.

The structures appear in SMILES notation. About 83,000 compounds went through this panel and 20% of them were active in at least one assay; those are over-represented in the sample as a whole.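 Results are percent growth after 48 hours of single-concentration exposure. 100 means growth as in untreated cells, lower positive values show inhibition; negative values down to -100 show cell death.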 Unmarked numbers belong to inactive results. Active and inactive are the calls of the source. How the source made its calls: active means growth percent below 10; inactive means the rest.

For the compound `O=C(O)CS(=O)c1ccc(Cl)cc1` (stereo unspecified), the growth is 101% in assay [1]; 99.8% in assay [2]; 102% in assay [3]; 106% in assay [4]; 101% in assay [5]; 97.6% in assay [6]. The growth in assay [7] was 97.1%; in assay [8], 103%.
Take `O=C(Oc1ccccc1)c1ccccc1Cl`: the growth in assay [1] is 100%; in assay [2], 96.8%; in assay [3], 103%; in assay [4], 104%; in assay [5], 102%; in assay [6] it was 102%. Moreover, the values for the growth in assay [7] and in assay [8] were 108% and 98.9%, respectively.
As for `COc1ccc(-c2nc(SCC(C)C)nc(Nc3ccc(C)cc3)c2C#N)cc1`, the growth in assay [1] is 32.4%; in assay [2], 85.8%; in assay [3] it was 86.7%; in assay [4] it was 54.4%; in assay [5], 70.3%; in assay [6], 33.5%. Also, the figures for the growth in assay [7] and in assay [8] were 92.5% and 80.8%, respectively.
Regarding `COc1cc(OC)c(/C=C/c2ccc3ccccc3[n+]2C)c(OC)c1`, the growth in assay [1] was 9.72% (active); in assay [2], -0.0814% (active); in assay [3], -30.6% (active); in assay [4], 13.5%; in assay [5], 3.94% (active); in assay [6], 2.2% (active). Further, the values for the growth in assay [7] and in assay [8] were 13.4% and -49.2% (active), respectively.
Take `CNc1ccc(Nc2ccc(S(=O)(=O)O)cc2)c2c1C(=O)c1ccccc1C2=O`: the growth in assay [1] was 110%; in assay [2] it was 99.5%; in assay [3] it was 95%; in assay [4], 112%; in assay [5] it was 97%; in assay [6], 109%. For the same compound, the values for the growth in assay [7] and in assay [8] were 112% and 108%, respectively.
In the case of `COC(=O)[C@H](Cc1cn(C)cn1)NC(=O)[C@H](CC(=O)OCc1ccccc1)NC(=O)Nc1cc(C(F)(F)F)cc(C(F)(F)F)c1`, the growth in assay [1] is -62.1% [100 µM] (active); in assay [2] it was -96.6% [100 µM] (active); in assay [3], -91.9% [100 µM] (active); in assay [4], -59.2% [100 µM] (active); in assay [5], -60.5% [100 µM] (active); in assay [6], -97.9% [100 µM] (active). For the same compound, the values for the growth in assay [7] and in assay [8] were -91.5% [100 µM] (active) and -89.8% [100 µM] (active), respectively.
Turning to `Cc1c(O)c(N=Nc2ccc(C(=O)O)c(O)c2)c2ccccc2c1O`, the growth in assay [1] was 112%; in assay [2], 89.3%; in assay [3], 106%; in assay [4], 84.8%; in assay [5], 101%; in assay [6] it was 98.1%. The values for the growth in assay [7] and in assay [8] were 118% and 98.3%, respectively.
`CC[N+](C)(C)N`: the growth in assay [1] was 103%; in assay [2], 105%; in assay [3] it was 109%; in assay [4], 105%; in assay [5], 91.7%; in assay [6], 99%. Moreover, the results for the growth in assay [7] and in assay [8] were 113% and 107%, respectively.
Take `NNC(=O)CNc1ccc2ccccc2c1`: the growth is 108% in assay [1]; 93.4% in assay [2]; 111% in assay [3]; 99.8% in assay [4]; 102% in assay [5]; 107% in assay [6]. In addition, the growth was 140% in assay [7] and 97.2% in assay [8].
`COc1cc(NC(=O)CSc2nc3ccc(Cl)cc3c(=O)n2-c2ccc(F)cc2)cc(OC)c1OC`: the growth in assay [1] was 72.6%; in assay [2], 95.9%; in assay [3] it was 90.8%; in assay [4] it was 95.4%; in assay [5], 87.5%; in assay [6] it was 79.4%. The figures for the growth in assay [7] and in assay [8] were 105% and 85.2%, respectively.
In the case of `CC(=O)O.[In]`, the growth in assay [1] is 103%; in assay [2] it was 105%; in assay [3] it was 102%; in assay [4], 106%; in assay [5], 108%; in assay [6], 106%. Besides, the growth in assay [7] was 108%; in assay [8], 104%.
With `O=C1/C(=C\c2cn(-c3nc(N4CCOCC4)nc(N4CCOCC4)n3)c3ccccc23)c2ccccc2N1c1c(Cl)cccc1Cl`, the growth was 45.5% in assay [1]; 39.1% in assay [2]; 83.5% in assay [3]; 84.5% in assay [4]; 50.6% in assay [5]; 71.6% in assay [6]. Also, the growth in assay [7] is 75.5%; in assay [8], 88.5%.
With `CC(O)CN(CCO)CCN(CCO)CC(C)O` (stereo unspecified), the growth in assay [1] was 100%; in assay [2], 105%; in assay [3], 106%; in assay [4] it was 105%; in assay [5] it was 94.5%; in assay [6], 104%. The values for the growth in assay [7] and in assay [8] were 109% and 108%, respectively.
Take `CC#Cc1nc(Nc2cc(C)[nH]n2)c2ccccc2n1`: the growth in assay [1] was 2.69% [100 µM] (active); in assay [2], -61.9% [100 µM] (active); in assay [3] it was -44.4% [100 µM] (active); in assay [4], -1.25% [100 µM] (active); in assay [5] it was 6.03% [100 µM] (active); in assay [6], -15.7% [100 µM] (active). The growth in assay [7] is -86.3% [100 µM] (active); in assay [8] it was -74.6% [100 µM] (active).
As for `Cc1cc(CSc2ccc(Cl)cc2)ccc1N`, the growth in assay [1] was 84.1%; in assay [2], 55.6%; in assay [3], 104%; in assay [4] it was 126%; in assay [5] it was 112%; in assay [6], 101%. The growth in assay [7] was 97.7%; in assay [8] it was 70.7%.
In the case of `O=C(O)c1ccc(-c2nn(-c3ccc(C(=O)O)cc3)cc2CNc2ccc(Br)cc2)cc1`, the growth is 96.6% in assay [1]; 98.8% in assay [2]; 107% in assay [3]; 107% in assay [4]; 90.3% in assay [5]; 101% in assay [6]. Moreover, the growth was 102% in assay [7] and 98.1% in assay [8].
Regarding `CN(C)CCOC(=O)C(C)(C)C`, the growth in assay [1] was 103%; in assay [2] it was 112%; in assay [3], 104%; in assay [4], 91.6%; in assay [5], 99.3%; in assay [6], 103%. Moreover, the growth in assay [7] was 110%; in assay [8], 106%.
For `CCCC(CCC)Oc1ccc(CCCC2=C(O)c3ccccc3C(=O)C2=O)cc1`, the growth is 65.4% in assay [1]; 35.5% in assay [2]; 37.4% in assay [3]; 28.1% in assay [4]; 29% in assay [5]; 16.7% in assay [6]. The growth in assay [7] is 13.4%; in assay [8] it was 23.7%.
For the compound `Nc1ccc(S(=O)(=O)c2ccc(NO)cc2)cc1`, the growth is 96.9% in assay [1]; 80% in assay [2]; 97.3% in assay [3]; 104% in assay [4]; 95.1% in assay [5]; 98.9% in assay [6]. In addition, the growth in assay [7] was 92.6%; in assay [8], 116%.
As for `O=C1N/C(=N\c2nnc(-c3ccc(O)cc3)s2)S/C1=C\c1ccccc1O`, the growth in assay [1] was 97.9%; in assay [2], 97%; in assay [3], 94.4%; in assay [4] it was 96.1%; in assay [5] it was 88.4%; in assay [6] it was 91.7%. Also, the results for the growth in assay [7] and in assay [8] were 106% and 96.7%, respectively.
Regarding `NC(N)=N/N=C/c1cccc(Br)c1`, the growth in assay [1] is 86.8%; in assay [2] it was 87%; in assay [3], 105%; in assay [4], 102%; in assay [5], 90.5%; in assay [6], 92.5%. For the same compound, the growth was 101% in assay [7] and 107% in assay [8].
Consider `Cc1c(C(N)=O)sc2c1c(=O)n(Cc1ccccc1)c1nnc(S(C)(=O)=O)n21`, for which the growth is 89.4% in assay [1]; 78.9% in assay [2]; 81.7% in assay [3]; 94.3% in assay [4]; 73.3% in assay [5]; 79.6% in assay [6]. In addition, the growth in assay [7] is 103%; in assay [8] it was 109%.
`COc1ccc(-c2nc(N)n(C(=S)Nc3ccccc3)n2)cc1`: the growth in assay [1] was 84.8%; in assay [2], 102%; in assay [3] it was 107%; in assay [4] it was 99%; in assay [5] it was 89.1%; in assay [6] it was 98.3%. The growth in assay [7] was 107%; in assay [8], 95.5%.
For `O=C(Nn1cnc2ccccc21)N1CCCC1`, the growth in assay [1] is 106%; in assay [2], 96.5%; in assay [3], 104%; in assay [4], 109%; in assay [5] it was 108%; in assay [6] it was 85.1%. The results for the growth in assay [7] and in assay [8] were 83.7% and 116%, respectively.
Take `COc1cccc2c1nc1cccc(OC)c1[n+]2[O-]`: the growth in assay [1] was 32%; in assay [2], 32.9%; in assay [3], 98.4%; in assay [4], 50%; in assay [5], 32.8%; in assay [6] it was 39.3%. The values for the growth in assay [7] and in assay [8] were -47.5% (active) and 54.9%, respectively.
Regarding `Cc1nnc(/N=C2\NC(=O)/C(=C/C=C/c3ccccc3)S2)s1`, the growth is 53.8% in assay [1]; 52.2% in assay [2]; 16.3% in assay [3]; 74.1% in assay [4]; 39.9% in assay [5]; 36.9% in assay [6]. Further, the growth was 67% in assay [7] and 42.7% in assay [8].
Turning to `CCCCN(CCCC)CCCNc1c2c(nc3ccc(Cl)cc13)CCCC2`, the growth was 95.7% in assay [1]; 108% in assay [2]; 103% in assay [3]; 82.3% in assay [4]; 89.6% in assay [5]; 57.6% in assay [6]. For the same compound, the growth in assay [7] is 82.8%; in assay [8], 99.7%.
